This is an account of results in PubChem BioAssay AID652104 (National Center for Advancing Translational Sciences (NCATS), 2013).

In all, about 410,000 compounds went through this assay and about 7,200 (1.8%) were called active. Roughly 7% stayed inconclusive and do not appear here. Calls come from the whole dose curve; as a rule, active = well fitted activation curve with a large enough effect; inconclusive = small, poorly fitted or top-dose-only effect, or another doubt; inactive = no such curve, though single readings can be large or run the other way. Many of the other results were omitted from the sample, so actives are more common in it than they were.
Potency is the fitted concentration of half-maximal effect.

A short description of this test: qHTS of TDP-43 Inhibitors. For growth rescue (activation): % of control where 0% means no effect. Note: nearly all actives have a fitted effect of over 50% in size. Particulars: TDP-43 expressing yeast growth rescue, BacTiter-Glo, 24 h; series mostly up to 46.1 µM; growth rescue (activation): at the top concentration. The method, boiled down: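 Galactose-induced TDP-43 yeast, OD600=0.02, compound pinned; 24 hr, 30 deg C; BacTiter-Glo luminescence for growth. Inhibitors of TDP-43 toxicity read as activators.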
A general note: qHTS replaces the single test concentration by a dilution series.
Consider `CCS(=O)(=O)N1CCC(n2c(C)nc3cccnc32)CC1`, for which the “growth rescue (activation)” value is 24.4% (inactive).

In the case of `O=C(NC1CCN(Cc2ccccc2)CC1)c1ccc(Cn2c(=O)c3ccccc3n(Cc3cccc(F)c3)c2=O)cc1`, the “growth rescue (activation)” value is 22.9% (inactive). On the same count and under the same terms, the figure for `CC(C)CNC(=O)COC(=O)c1ccccc1OCC(=O)Nc1ccc(Br)cc1` is 22.3% (inactive); for `CCOC(=O)C1CCCN(C(=O)C2CCN(c3nnc(-n4cccc4)s3)CC2)C1` (centres undefined) it is 12% (inactive); for `COc1cc(OC)c(OC)cc1/C=C/c1nc2cc3ccccc3cc2c(=O)n1-c1ccc(F)c(Cl)c1` it is 21.1% (inactive).

As to `CCC(=O)N1CCc2cc(S(=O)(=O)NC(Cc3ccccc3)C(=O)NCc3ccc(C)cc3)ccc21` (centres undefined), the “growth rescue (activation)” value is 6.31% (inactive). For the compound `COC(=O)c1cc(NC(=O)c2sc3ccccc3c2Cl)cc(C(=O)OC)c1`, the “growth rescue (activation)” value was 11.6% (inactive). The same measure, in the same setting: next, `COc1cccc(Cn2c(SCc3ccc(C(=O)N4CCC(C)CC4)cc3)nc3ccncc32)c1`: 1.69% (inactive); `Cc1ccc(-c2nc3c(Cl)cc(C(F)(F)F)cn3c2Cc2cccc(Cl)c2)cc1`: 28.6% (inactive).

For `CCc1nn(CCCC(=O)NCc2ccccc2OC)c(=O)c2cc3occc3n12`, the “growth rescue (activation)” value was 0% (inactive). Same read-out and setting: the figure for `FC(F)(F)c1cc(Nc2nc3ccccc3c3nncn23)ccc1Cl` is 0% (inactive); for `O=C(NCC(c1ccco1)S(=O)(=O)c1cccs1)c1ccc(F)cc1` (centres undefined) it is 25% (inactive); for `Cc1cc2oc(C(=O)N(Cc3ccc(Cl)cc3)Cc3ccco3)c(C)c2cc1Cl` it is 17.3% (inactive). As to `O=C(CSc1nc2nccnc2c(=O)n1CCc1c[nH]c2ccccc12)Nc1ccccc1F`, the “growth rescue (activation)” value is 20.8% (inactive). For `Cc1cc(NC(=O)CSCc2nc(-c3cccc(Cl)c3)oc2C)no1`, the “growth rescue (activation)” value is -9.69% (inactive).

In the case of `Oc1ccc(-n2nnnc2SCc2c(F)cccc2Cl)cc1`, the Potency is 15.8 µM (active). For `CN(C)CCCNC(=S)N1CCN(c2nc(-c3ccccc3)cs2)CC1`, the growth rescue (activation) was -17.3% [at 1.82 µM] (inactive).

For the compound `O=C1C2C3C=CC(C3)C2C(=O)N1c1ccc(S(=O)(=O)Nc2nccs2)cc1` (centres undefined), the “growth rescue (activation)” value was -11.2% (inactive).

Regarding `CCOc1cc(/C=N/O)cc(Br)c1OC`, the Potency is 11.2 µM (active). Still for that read-out and setting: next, `COc1ccc(Nc2nc(NCc3ccco3)nc(N/N=C/c3ccccc3Cl)n2)cc1`: 17.8 µM (active).

For `COc1ccc(-c2onc(C)c2C)cc1S(=O)(=O)NCCc1ccccc1`, the Potency was 15.8 µM (active). Same read-out and setting: next, `COc1ccccc1N1CCN(/N=C\C(Br)=C\c2ccccc2)CC1`: 11.2 µM (active). Turning to `CC(NC(=S)Nc1ccccc1)C1COc2ccccc2O1` (centres undefined), the Potency is 12.6 µM (active). `CCCn1c(C(C)Nc2nc(-c3ccc(C)cc3)cs2)nc2cc(Cl)c(N3CCCCC3)cc21` (centres undefined): the “growth rescue (activation)” value was -2.21% (inactive).

`Cn1c(=O)c2c(-c3ccccc3Br)n(Cc3ccccc3)cc2n(C)c1=O`: the Potency was 22.4 µM (active). On to `COCOCCn1cc(CN2CCS(=O)(=O)N(Cc3ccc(-c4ccc(OC)cc4)cc3)C(CC(C)C)C2=O)nn1` (centres undefined), for which the “growth rescue (activation)” value was 25.3% (inactive). As for `CCCN1C(=O)C(O)(CC(=O)c2ccc(CC)cc2)c2cc(Br)ccc21` (centres undefined), the Potency was 25.1 µM (active). `COC(=O)CSc1ncnc2c1cnn2-c1ccc(C)cc1C`: the Potency is 17.8 µM (active).

Consider `COc1ccc(C2Sc3ccccc3NC3=C2C(=O)c2ccccc23)c(OC)c1OC` (centres undefined), for which the “growth rescue (activation)” value is 0% (inactive). On to `O=C1OC(C(=O)Nc2cccc(Br)c2)Cc2ccccc21` (centres undefined), for which the “growth rescue (activation)” value was 6.1% (inactive). For the compound `CCSc1nnc(NC(=O)c2cc(=O)c3cc(C)c(C)cc3o2)s1`, the “growth rescue (activation)” value is 21.7% (inactive). Still for that read-out and setting: next, `CC1Cc2ccccc2N1C(=O)Cn1cnc2ccccc2c1=O` (centres undefined): -3.07% (inactive). Same read-out and setting: next, `O=C(O)c1ccc(NS(=O)(=O)c2cccc3nsnc23)cc1`: -12.3% (inactive). Consider `Cc1ccc(Nc2c(-c3ccc(C)s3)nc3ccccn23)cc1`, for which the “growth rescue (activation)” value was 7.23% (inactive).

For `CC(=O)OCC1(O)CC23CCC4c5ccoc5CCC4(C)C2CCC1C3` (centres undefined), the Potency was 17.8 µM (active). In the case of `Cc1cccc(Cn2c(SCc3ccc(C(=O)N4CCC(C)CC4)cc3)nc3ccncc32)c1`, the “growth rescue (activation)” value is -2.39% (inactive). Still for that read-out and setting: the figure for `CCCCc1nn2c(=O)cc(COC(=O)c3ccc(NC(=O)c4ccccc4C)cc3)nc2s1` is 6.4% (inactive); for `CCOc1ccc(C2CC(=O)c3c([nH]c(C(=O)OCc4ccccc4)c3C)C2)cc1` (centres undefined) it is 13.5% (inactive).

Regarding `CCOc1ccc(NC(=O)CSc2c3c(nc4ccccc24)CCCC3)cc1`, the “growth rescue (activation)” value is 16.7% (inactive). `COc1ccc2c(c1)C=C(C(=O)NCc1cc(Br)ccc1OC)CO2`: the growth rescue (activation) is 5.98% [at 9.22 µM] (inactive). Still for that read-out and setting: next, `CCOC(=O)Cc1csc(SCC(=O)Nc2ccc(C)cc2F)n1`: 14.9% (inactive). As to `COC(=O)c1ccccc1NC(=O)c1cnn(-c2ccc(F)cc2)c1-n1cccc1`, the “growth rescue (activation)” value was 0% (inactive). Still for that read-out and setting: the figure for `COc1ccccc1NC(=O)c1sc2nc(C)c(C(=O)Nc3ccc(Cl)cc3)c(-c3ccc(Br)cc3)c2c1N` is 3.6% (inactive). On the same count and under the same terms, the figure for `COc1cccc(C(=O)NC(=O)Nc2ccc(-c3cc(C(F)(F)F)nn3-c3ccccc3)cc2)c1` is 6.3% (inactive). As to `CCN(CC)CCNc1ncnc2c1cnn2-c1cc(Cl)ccc1C`, the “growth rescue (activation)” value was -4.42% (inactive). For the compound `CCN1CCN(CCCNC(=O)c2ccc3c(c2)sc2nc(-c4ccc(OC)cc4)cn23)CC1`, the “growth rescue (activation)” value is -44.4% (inactive). Same read-out and setting: the figure for `Cc1c(CNC2CCCCC2)c(C(=O)O)c(C)n1Cc1cccc(Cl)c1` is -1.7% (inactive); for `Cc1ccc(C(C)C)c(OCCSc2nc3ccccc3n2CC(=O)O)c1` it is 19.9% (inactive). `Cc1ccc(CCNC(=O)c2ccc(CS(=O)(=O)Cc3cccc(C)c3)o2)cc1`: the “growth rescue (activation)” value is 12.7% (inactive). `CCN(CCCNC(=O)CSc1cc(=O)n(C)c2cc(Cl)ccc12)c1cccc(C)c1`: the “growth rescue (activation)” value was -25.5% (inactive).

Take `NS(=O)(=O)c1ccc(CCNC(=O)CCCCCn2c(=O)[nH]c3ccccc3c2=O)cc1`: the “growth rescue (activation)” value was 10.1% (inactive). Turning to `CC(C)c1ccc(Nc2nnc(SCC(=O)c3nnc(-c4ccccc4)o3)s2)cc1`, the Potency is 20 µM (active).

`COc1cc(C(c2c(NC(=O)c3ccco3)sc(C)c2C)N2CCOCC2)cc(OC)c1OC` (centres undefined): the “growth rescue (activation)” value is 7.65% (inactive). Regarding `Cc1ccc2nc(N3CCN(c4cccc(Cl)c4)CC3)c3nnnn3c2c1`, the “growth rescue (activation)” value is 1.49% (inactive). Still for that read-out and setting: the figure for `CCC(C)NC(=O)CN(C1CCCCC1)S(C)(=O)=O` (centres undefined) is -30.4% (inactive); for `O=C(CC(NCc1cccnc1)C(=O)O)Nc1ccc(O)cc1` (centres undefined) it is 0.784% (inactive). Turning to `Cc1ccc(Cl)cc1NC(=O)/C(C#N)=C\c1cn(Cc2ccc(F)cc2)c2ccccc12`, the “growth rescue (activation)” value was 21.4% (inactive). On the same count and under the same terms, the figure for `CCOc1ccc(/C=C/C(=O)N(CC)CC(=O)NCc2cccs2)cc1OC` is 0% (inactive); for `O=C(CCc1nc(CN2CCN(S(=O)(=O)c3ccc(Br)cc3)CC2)no1)N1CCCCC1` it is -11% (inactive). `O=C(c1ccccc1)c1ccc2nc(N3CCCCC3)c3nncn3c2c1`: the Potency was 20 µM (active). As for `O=C1OCC2=C1C(c1ccc(Cl)cc1)c1cc3c(cc1O2)OCO3` (centres undefined), the “growth rescue (activation)” value is -12.4% (inactive). As to `CCOC(=O)C1=C(c2ccccc2)Nc2ncnn2C1c1ccc(Cl)cc1` (centres undefined), the “growth rescue (activation)” value was -5.42% (inactive).

With `O=C(NC1CC(=O)N(c2ccc(Cl)cc2)C1)C1CCCC1` (centres undefined), the “growth rescue (activation)” value is 13.7% (inactive). Same read-out and setting: next, `CCOC(=O)c1cc2c(=O)n3ccccc3nc2n(CC2CCCO2)c1=NC(=O)c1ccc(C(C)(C)C)cc1` (centres undefined): 3.37% (inactive).
